Source: the GenesisPotency data set
About 3,000 (1%) of roughly 290,000 compounds were called active. Cut-off read from the data, not from the text of the source: active = inhibition mostly above about 36% (no sharp cut-off); inactive = mostly below about 34%. The entries come from a sample that favours actives as a whole.

target: T1, Nucleotide-binding oligomerization domain-containing protein 1, Homo sapiens (UniProt Q9Y239); test: inhibition of NOD1-driven NF-kB reporter – cell-based, luminescence, uHTS, primary screen (AID 1578)
T1 sequence (whole entry): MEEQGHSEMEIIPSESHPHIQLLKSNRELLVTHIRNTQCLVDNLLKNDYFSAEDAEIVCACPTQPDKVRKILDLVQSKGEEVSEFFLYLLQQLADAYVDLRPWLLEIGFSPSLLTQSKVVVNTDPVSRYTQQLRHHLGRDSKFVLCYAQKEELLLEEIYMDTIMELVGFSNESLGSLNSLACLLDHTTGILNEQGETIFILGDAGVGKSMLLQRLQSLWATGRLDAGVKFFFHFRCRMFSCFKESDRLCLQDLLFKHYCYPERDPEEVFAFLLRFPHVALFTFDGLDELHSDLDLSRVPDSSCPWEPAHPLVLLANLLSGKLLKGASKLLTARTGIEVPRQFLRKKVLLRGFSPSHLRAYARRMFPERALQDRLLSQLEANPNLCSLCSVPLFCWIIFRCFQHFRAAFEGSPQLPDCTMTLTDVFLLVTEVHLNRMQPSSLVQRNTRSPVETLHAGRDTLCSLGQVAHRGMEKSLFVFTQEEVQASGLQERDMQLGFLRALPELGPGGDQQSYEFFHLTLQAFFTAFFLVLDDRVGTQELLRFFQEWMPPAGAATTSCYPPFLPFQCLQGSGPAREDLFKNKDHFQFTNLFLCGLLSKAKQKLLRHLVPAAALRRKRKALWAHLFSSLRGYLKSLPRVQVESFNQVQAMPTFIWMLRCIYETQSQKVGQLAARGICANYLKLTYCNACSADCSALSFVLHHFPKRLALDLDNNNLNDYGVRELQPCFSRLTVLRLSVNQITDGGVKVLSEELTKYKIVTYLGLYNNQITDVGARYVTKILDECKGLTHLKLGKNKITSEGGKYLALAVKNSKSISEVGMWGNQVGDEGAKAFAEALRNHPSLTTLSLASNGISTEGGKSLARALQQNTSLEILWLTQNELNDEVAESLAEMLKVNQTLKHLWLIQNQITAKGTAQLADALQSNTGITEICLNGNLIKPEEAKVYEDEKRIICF

outcome, active:
C=CCn1c(SCC(=O)Nc2sccc2C(N)=O)nc2sc(CC)cc2c1=O, Cc1cc(C)c(C(=O)/C=C/c2cccc3ccccc23)c(=O)[nH]1, COc1ccc(Oc2ccccc2/C=N/O)cc1, Cc1ccc(Sc2c(C=O)c3ccccc3n2C)cc1, CC[C@@]1(O)C(=O)OCc2c1cc1n(c2=O)Cc2cc3c(N)cccc3nc2-1, COc1ccc(-c2nnc(NC(=O)c3ccc(F)cc3)o2)cc1, CCCCCCCC[n+]1cccc2c3ccccc3ccc21.[I-], O=C(Nc1nc(-c2cccs2)cs1)c1ccc(S(=O)(=O)N2CCCC2)cc1, COc1ccc2cc3c(N)nn(C(=O)Cc4c[nH]c5ccccc45)c3nc2c1, O=C(Nc1nc2ccc([N+](=O)[O-])cc2s1)c1ccc(S(=O)(=O)N2CCCc3ccccc32)cc1, COc1ccc(CCNc2ncnc3c2oc2ccccc23)cc1OC.Cl, COc1ccc(Cc2[nH]n3c(=O)c(Cl)c(C)nc3c2-c2ccccc2)cc1, Cc1ccc(C(=O)O/N=C(\N)c2ccccn2)c(C)c1, N#C/C(=C(/O)COC(=O)COc1ccc(Cl)cc1)c1nc2ccccc2[nH]1, COc1ccc2cc3c(N)nn(C(=O)c4cccc(F)c4)c3nc2c1, Cc1ccc(NC(=O)c2ccccc2NS(=O)(=O)c2ccc(F)cc2)cc1S(=O)(=O)N1CCCCC1, CCOC(=O)c1ccc(NC(=O)c2ccc(C)c(S(=O)(=O)N3CCOCC3)c2)cc1, CCC(=O)Nc1ccc(C(=O)Cn2ncc(Cl)c(Cl)c2=O)cc1, CC1=Nc2ccccc2/C1=C/c1sc(=N)n(-c2nccs2)c1O, CCCCCCCCC[n+]1cccc2c3ccccc3ccc21.[Br-], Cc1ccc(C)c(N2CCN(C(=O)CCCCCn3c(=S)[nH]c4ccc(N5CCOCC5)cc4c3=O)CC2)c1, CC1Cc2ccccc2N1S(=O)(=O)c1cccc(C(=O)N2CCN(c3ncccn3)CC2)c1 (stereo not drawn), COc1cccc(C(=O)Nc2ccc(Oc3cccc(C(F)(F)F)c3)nc2)c1, COc1ccc(CC(=O)Nc2cccc(-c3nnc(-c4ccc(C)cc4)o3)c2)cc1OC, CCOc1ccc(/C=C/C(O)=C2/C(=O)N(C)C3(C)CC2c2ccccc2O3)cc1OC (stereo not drawn), Cn1ncc2c(N3CCN(c4ccc(Cl)c(Cl)c4)CC3)ncnc21, O=C(NCc1cccnc1)/C(=C\c1ccc(-c2ccc(Cl)c(Cl)c2)o1)S(=O)(=O)c1ccccc1, CCOC(=O)C1=C(C)N=c2s/c(=C/c3cccc([N+](=O)[O-])c3O)c(=O)n2C1c1ccccc1 (stereo not drawn), O=C1CCC2S/C(=C/Nc3ccc(C(F)(F)F)cc3)C(=O)N12 (stereo not drawn), CCOC(=O)c1sc(NC(=O)CSc2nc3c(cc2C#N)CCCCCC3)c(C#N)c1C, Cc1csc2ncnc(N3CCN(C(=O)Nc4ccc(OC(F)(F)F)cc4)CC3)c12, COc1cc(NS(=O)(=O)c2ccc3ccccc3c2)c2ncccc2c1, O=C(Nc1ccc(F)cc1)c1ccc(CN2CCc3ccccc3C2)cc1, CCOC(=O)c1oc2ccc(S(=O)(=O)n3nc(-c4ccc(OC)cc4)cc3N)cc2c1C, Cc1ccc(-n2[nH]c(C)c(/C=N/Nc3ccc([N+](=O)[O-])cc3[N+](=O)[O-])c2=O)cc1C, CCOC(=O)/C=C/S(=O)(=O)c1ccc(NC(C)=O)cc1, COc1ccc(NC(=O)/C(Cl)=C(/Cl)S(=O)Cc2ccccc2)cn1 (stereo not drawn), N=C1SCC(=O)N1c1ncc(Cc2cccc(Cl)c2)s1, Cc1cc(Br)ccc1NC(=O)c1cnc(N2CCN(c3ccccn3)CC2)c2ccccc12, C/C(=N\NC(=O)c1cccc(Br)c1)c1ccccn1, N=C1SCC(=O)N1c1ncc(Cc2ccc(F)cc2)s1, COc1cc(SC)ccc1C(=O)Nc1nc2ccccc2[nH]1, Cn1c(=O)[nH]c(=O)c2c1nc(N1CCC(Cc3ccccc3)CC1)n2Cc1ccccc1, CC(=C/c1ccccc1)/C=N/n1c(-c2ccncc2)n[nH]c1=S, C=CCNC(=S)N/N=C(\C)c1ccccn1, COc1ccc(C2=Nn3c(nnc3-c3ccncc3)SC2)cc1, O=S(=O)(Nc1nc2ccccc2nc1N1CCN(c2ccccc2F)CC1)c1ccc(Cl)cc1, Cc1ccc(-n2nc3c(=O)n(CC(=O)NC(C)CCc4ccccc4)nc(C)c3c2C)cc1 (stereo not drawn), Cc1nc(SCC(=O)Nc2nc3ccccc3s2)c(C#N)c(C)c1C, Oc1c(Cl)cc(Cl)c2cccnc12, CC(=O)c1cn(CCOc2ccccc2C)c2ccccc12, O=C(NCCCSc1ccccc1)c1cc(Br)ccc1O, Cc1oc2c(F)c(F)c(F)c(F)c2c1S(=O)(=O)Nc1cccc(C(F)(F)F)c1, COc1ccc(OC)c(/C=C/c2ccc3cccc(O)c3n2)c1, O=C(N/N=C/c1ccccn1)c1cc(-c2ccc(Br)cc2)nc2ccccc12, CC1CCCCN1c1ncnc(N)c1[N+](=O)[O-] (stereo not drawn), O=C(Nc1ccccc1C(=O)O)c1cc(S(=O)(=O)Nc2ccccc2)ccc1Cl, O=C(NC(=S)N(CCCCO)C1CCCCC1)c1sc2ccccc2c1Cl, O=C(NCc1ccco1)c1nc2c(nnn2Cc2ccccc2Cl)c(=O)[nH]1, CN(CC1CCCO1)S(=O)(=O)c1ccc(C(=O)Nc2nc3cc4c(cc3s2)OCO4)cc1 (stereo not drawn), CCOC(=O)CC1CCCCN1C(=O)c1cc(COc2cccc3cnccc23)on1 (stereo not drawn), O=C(O)c1c(NC(=O)c2cccc3ccccc23)sc2c1CCC2, O=C(Nc1ccc(C(F)(F)F)cc1)C1CCN(S(=O)(=O)c2ccc(N3CCCC3=O)cc2)CC1, COc1cccc(N(C(=O)CCl)C(C(=O)NCCc2ccccc2)c2cccs2)c1 (stereo not drawn), CCN(c1ccccc1)S(=O)(=O)c1ccc(NC(=S)NC(=O)c2cccs2)cc1, C/C(=N\Nc1ncnc2sc(C)c(C)c12)c1ccccn1, O=c1cc(C(F)(F)F)nc(SCc2cccc3ccccc23)[nH]1, O=C(COc1ccc(Cl)cc1Cl)Nc1ccc(C(=O)Nc2ccccc2C(=O)O)cc1, Br.CCCCCCCCCn1c2c(c(=N)c3c1CCC3)CCCC2, CC1=CC(C)(C)Nc2ccc(OC(=O)CN3C(=O)C4CCCCC4C3=O)cc21 (stereo not drawn), Cc1c(C(=O)Nc2nonc2-c2ccc(F)cc2)oc2ccc(F)cc12, Cc1ccc(N(C(=O)CCl)C(C(=O)NC2CCCCC2)c2cccnc2)cc1C (stereo not drawn), O=C(Nc1ccc(Oc2ccccc2)cc1)C1CCN(c2c3c(nc4ncnn24)CCC3)CC1, Cc1cccc(/C=N/NC(=O)c2cccc([N+](=O)[O-])c2)n1, O=C(Nc1nc(-c2cc(F)ccc2F)cs1)c1ccccn1, COc1cccc(NC(=O)CN(C)CC(=O)Nc2ccc(C)c([N+](=O)[O-])c2)c1, COc1ccc(NC(=O)/C(Cl)=C(/Cl)S(=O)Cc2ccc(C)cc2)cn1 (stereo not drawn), Cn1c(=NC(=O)CCl)sc2ccccc21, Cc1ccc(-c2noc(CCCC(=O)NC3CCCCC3)n2)cc1, COc1ccc(C(=O)/C=C/C(=O)N(CC(=O)NC2CCCCC2)Cc2ccccc2OC)c(O)c1, Cc1cccc(Sc2c(C=O)c3ccccc3n2C)c1, CCCc1cc(=O)n2[nH]cc(-c3ccc(Cl)cc3)c2n1, CCc1ccc(-c2nc(CSCC(=O)N3CCN(c4ccccn4)CC3)c(C)o2)cc1, Cc1cccc(CS(=O)(=O)c2ncc(Cl)c(C(=O)Nc3c(C)cccc3C)n2)c1, O=C(N/N=C/c1ccccn1)c1ccc(Cl)c(Cl)c1, Cn1cc([N+](=O)[O-])c(C(=O)Nc2cc(Oc3ccccc3)cc([N+](=O)[O-])c2)n1, Br.CCCCCCCCCCn1ccc(=N)cc1, O=C(Nc1ccc2nc3n(c(=O)c2c1)CCCCC3)c1c(F)ccc([N+](=O)[O-])c1F, CC(C)(C)c1ccc(-c2noc(CCC(N)=O)n2)cc1, O=c1c2ccccc2nc(/C=C/c2cc(Br)ccc2O)n1CCCO, Br.CCCCCCCCCCn1c2c(c(=N)c3c1CCC3)CCC2, Cc1ccc(CS(=O)(=O)c2ccc(C(=O)N3CCN(c4ccccn4)CC3)cc2[N+](=O)[O-])cc1, CC(C)c1ccc(-c2nnn(CCC(=O)O)n2)cc1, CC(=O)c1ccc(N2CCN(C(=S)Nc3ccc(Oc4ccccc4)cc3)CC2)cc1, Cc1ccc(S(=O)(=O)Nc2cccc3cccnc23)c([N+](=O)[O-])c1, N#CC1=C(SCC(=O)NC23CC4CC(CC(C4)C2)C3)NC(=O)C(C#N)C12CCCCC2 (stereo not drawn), CCOc1ccc(S(=O)(=O)Nc2cnc3ccccc3c2)cc1, Cc1cc(Br)ccc1NC(=O)CNC(=O)Cn1ncc(Cl)c(Cl)c1=O, CN(Cc1nccs1)C(=O)c1cc(COc2cccc3cnccc23)on1, S=c1[nH]nc(-c2cc(-c3ccccc3)n[nH]2)n1/N=C/C(Br)=C/c1ccccc1, O=C(Nc1ccc(S(=O)(=O)N2CCCCC2)cc1)c1ccc(CN2CCOCC2)cc1, CCN(CC)S(=O)(=O)c1cccc(NC(=O)Nc2cccc(C(F)(F)F)c2)c1, Cc1c([N+](=O)[O-])c2ccc(O)cc2n1-c1ccccc1, CC1CCc2c(sc(NC(=O)CSc3ncn[nH]3)c2C#N)C1 (stereo not drawn), Cc1nc(N2CCC(C(N)=O)CC2)c2c(-c3cccs3)csc2n1, CCC1Sc2ccc(S(=O)(=O)Nc3ccc(OC)c(OC)c3)cc2NC1=O (stereo not drawn), CCCc1nnc(NC(=O)c2nc(S(=O)(=O)Cc3ccc(C)cc3)ncc2Cl)s1, O=[N+]([O-])c1ccc(Sc2cccc3cccnc23)c([N+](=O)[O-])c1
